This note sets out measurements from ChEMBL document CHEMBL1157539, “Thousands of chemical starting points for antimalarial lead identification” (Nature, 2010).

Common to all, as to format: functional
Assay [1] relates to Plasmodium falciparum. As to the kind of experiment: GSK_TCMDC: Inhibition of Plasmodium falciparum 3D7 in whole red blood cells, using parasite LDH activity as an index of growth. Test compounds present at 2uM.
Assay [2] deals with Plasmodium falciparum. Nature of the assay: GSK_TCMDC: Inhibition of Plasmodium falciparum Dd2 in whole red blood cells, using parasite LDH activity as an index of growth. Test compounds present at 2uM.
Another assay concerns HepG2. As to the kind of experiment: GSK_TCMDC: Percent inhibition of human HepG2 cell line. Test compounds present at 10uM.

As to `Cc1nnc(NC(=O)c2cn(-c3ccccc3)nc2-c2ccccc2C)o1`, the results for the Inhibition with Plasmodium falciparum [1], in the assay on Plasmodium falciparum [2] and in the assay on HepG2 were 93%, 87% and 37%, respectively.

For `CS(=O)(=O)c1ccc(CNCc2ccc(-c3ccc(-c4nc5cc(C(F)(F)F)ccc5[nH]4)s3)cc2)cc1.O=C(O)C(F)(F)F`, the Inhibition came out at 100% in the assay on Plasmodium falciparum [1], 98% in the assay on Plasmodium falciparum [2] and 49% in the assay on HepG2.

As to `CC(CCc1ccc(OCc2ccccc2)cc1)NCC(O)c1ccccc1` (stereo not given), the Inhibition is recorded as 86% in the assay on Plasmodium falciparum [1], 72% in the assay on Plasmodium falciparum [2] and 9% with HepG2.

Regarding `Cc1cc2[nH]c(-c3ccc(C(=O)NCCCN4CCN(c5cccc(Cl)c5)CC4)cc3F)nc2cc1Cl`, the Inhibition with Plasmodium falciparum [1] worked out at 99%; with Plasmodium falciparum [2] it was 79%; with HepG2, 0%.

Consider `O=C(NCCCCNCC(Cc1cccc([O-])c1)c1ccccc1)c1ccc(NC(=O)c2ccc(Cl)cc2)cc1.[Na+]` (stereo not given), for which the figures for the Inhibition with Plasmodium falciparum [1], with Plasmodium falciparum [2] and in the assay on HepG2 were 96%, 1% and 0%, respectively.

In the case of `C(=Cc1ccccc1)C=NN=c1cc[nH]c2ccccc12`, the Inhibition in the assay on Plasmodium falciparum [1] was 100%; in the assay with Plasmodium falciparum [2] it was 100%; with HepG2 it was 24%.

For `O=C(/C=C/c1ccc(Cl)c(Cl)c1)NCCCCCN1CCC(c2cn[nH]c2-c2ccccc2)CC1`, the Inhibition in the assay on Plasmodium falciparum [1] stood at 85%; in the assay with Plasmodium falciparum [2], 0%; in the assay on HepG2, 28%.

As for `O=C(Nc1cccc(Cl)c1)N[C@H]1CCN(Cc2ccc(OCCCN3CCCCC3)cc2)C1`, the values for the Inhibition in the assay with Plasmodium falciparum [1], with Plasmodium falciparum [2] and with HepG2 were 99%, 0% and 15%, respectively.

As for `CN1CCN(c2cccc(-c3nnc(-c4ccc(OCC(=O)NCc5ccc(C(F)(F)F)cc5)c([N+](=O)[O-])c4)o3)c2)CC1`, the values for the Inhibition with Plasmodium falciparum [1], in the assay with Plasmodium falciparum [2] and in the assay on HepG2 were 90%, 44% and 35%, respectively.

For `O=C(Cc1ccc(NC(=O)c2ccc(O)c(-c3ccc(Cl)c(Cl)c3)c2)cc1)NCCN1CCOCC1`, the Inhibition in the assay with Plasmodium falciparum [1] was 94%; with Plasmodium falciparum [2] it was 24%; with HepG2, 10%.

A word on the Inhibition: it is the percentage by which the read-out fell short of the control. A lower Inhibition goes with little suppression.
